Experimental data from PubChem BioAssay AID382 (SGCOxCompounds, 2006).
Calls of active or inactive are those of the source. How the calls were made is not given here.

Molecular target: Dual specificity protein kinase CLK1 (Homo sapiens) (UniProt P49759)
Experiment: CLK1 binders by thermal stabilization, biophysical, recombinant human kinase, DSF (AID 382)
Conditions: buffer 10 mM HEPES, stronger effect = higher value
[1] = measured here: replicate experiment 2, at 10 µM, run 2, protein 2 µM, NaCl 150 mM

Chain of Dual specificity protein kinase CLK1 (Homo sapiens) (P49759 whole entry, looked up): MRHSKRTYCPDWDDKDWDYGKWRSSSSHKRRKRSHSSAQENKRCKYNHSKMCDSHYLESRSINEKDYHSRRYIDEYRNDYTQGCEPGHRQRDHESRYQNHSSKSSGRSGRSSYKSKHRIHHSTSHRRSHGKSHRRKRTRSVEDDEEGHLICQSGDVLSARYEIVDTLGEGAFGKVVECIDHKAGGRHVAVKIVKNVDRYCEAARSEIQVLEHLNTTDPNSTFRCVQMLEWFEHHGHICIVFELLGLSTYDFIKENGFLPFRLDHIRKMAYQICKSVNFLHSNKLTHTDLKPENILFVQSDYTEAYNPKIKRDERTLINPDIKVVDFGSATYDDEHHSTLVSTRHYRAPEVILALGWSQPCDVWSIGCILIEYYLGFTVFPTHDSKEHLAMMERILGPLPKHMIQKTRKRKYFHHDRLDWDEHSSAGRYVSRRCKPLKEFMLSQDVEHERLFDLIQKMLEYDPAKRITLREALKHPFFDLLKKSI

N#C/C(=C1\Nc2ccccc2S1)c1ccnc(NCCc2cccnc2)n1
Tm shift (at 10 µM, protein 2 µM, pH 7.5, NaCl 150 mM, with 50 µM L-Arg/L-Glu (1:1)): 5.9 Celsius (active)

Cc1c2ccncc2c(C)c2c1[nH]c1ccccc12
Tm shift (at 10 µM, protein 2 µM, pH 7.5, NaCl 150 mM, with 50 mM Arg/Glu): 3.3 Celsius (active)

CCn1cnc2c(Nc3cccc(Cl)c3)nc(N[C@@H]3CCCC[C@@H]3N)nc21
Tm shift [1]: 4.5 Celsius

COc1ccc2c(c1)/C(=C/c1cnc[nH]1)C(=O)N2
Tm shift [1]: 3.4 Celsius
